Data reported in PubChem BioAssay AID1490 (National Center for Advancing Translational Sciences (NCATS), 2009).
The campaign covered roughly 310,000 compounds. About 11,000 (3.5%) were called active. Another 4% or so got no clear call; they are omitted. The entries come from a sample that favours actives as a whole. Unmarked numbers belong to inactive results. Calls come from the whole dose curve; as a rule, active = well fitted inhibition curve with a large enough effect; inconclusive = small, poorly fitted or top-dose-only effect, or another doubt; inactive = no such curve, though single readings can be large or run the other way.

These compounds were tested against 4'-phosphopantetheinyl transferase ffp (Bacillus subtilis) (UniProt Q9F4F7) (assay: qHTS Assay for Inhibitors of Bacillus subtilis Sfp phosphopantetheinyl transferase (PPTase)). Conditions: Biochemical Sfp PPTase activity.
Summary of the method: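 Compounds were incubated with enzyme (final 15 nM) for 15 min at room temperature before substrate addition started the reaction. Fluorescence at 525 nm excitation, 598 nm emission was recorded immediately and after 30 minutes.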
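Note: the enzyme is Sfp with the accession as filed and its product quenches rhodamine fluorescence.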
Potency is the fitted concentration of half-maximal effect.
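Throughout, for largest response in the series, negative = inhibition: 0% = enzyme reaction without inhibitor and -100% = no enzyme wells.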

SMILES	Potency	largest response in the series, negative = inhibition [%]
CC1CC(=O)N(CC(=O)Nc2cccc(Cl)c2)c2ccccc2S1(=O)=O (configuration not stated)		12.1
CCOC(=O)C1(CCOc2ccccc2)CCN(Cc2ccc(C#CCCO)cc2)CC1		10.5
Cc1ccccc1CN1C(=O)c2ccccc2Sc2ccc(C(=O)NCCCN3CCOCC3)cc21		-13.2
O=C(CCc1nnc(Cc2ccc3c(c2)OCO3)o1)NCCc1ccccc1Cl		-0.572
CSc1nc2ccccc2c(=O)n1Cc1ccc(F)cc1		-16.2
COc1ccc2[nH]cc(CCN3C(=O)c4ccc(C(=O)O)cc4C3=O)c2c1		20.2
COc1ccc(C(C(=O)NC2CCCC2)N(CCCO)C(=O)Cn2nnc(-c3ccc(C)o3)n2)cc1 (configuration not stated)		1.56
O=C(Nc1ccc(S(=O)(=O)N2CCOCC2)cc1)c1ccc2ncsc2c1	50.1 µM (active)	
COCCn1nnnc1C(c1cc2ccc(OC)cc2[nH]c1=O)N1CCc2ccccc2C1 (configuration not stated)	12.6 µM (active)	
O=C(CN1CCN(S(=O)(=O)c2cc(Cl)ccc2Cl)CC1)c1ccc(O)c(O)c1	50.1 µM (active)	
Cn1c(=O)c2c(nc(NCc3ccccc3)n2CC(N)=O)n(C)c1=O		10.1
Cc1cccc(CSc2nc3c(c(=O)n2C)SCC3)c1	50.1 µM (active)	
CCOC(=O)C1=C(C)N=C2c3ccccc3C(=O)C2C1c1ccc(Br)cc1 (configuration not stated)		10.1
COC(=O)c1sc(=S)n(-c2ccccc2)c1N	31.6 µM (active)	
CCOC(=O)c1cc(Sc2ccccc2N)cc(C(=O)OCC)n1		2.06
CCc1ccc(OCC(=O)OC(C)C(=O)NC2CC2)cc1 (configuration not stated)		6.01
CCN(CC)c1ccc(NC(=O)c2ccc(Cl)nc2)cc1		2.36
CCc1ccc(OCC(O)CN2CCN(CCO)CC2)cc1 (configuration not stated)		5.76
COc1ccc(C(=O)NCc2nnc(SCC(=O)NC3=NCCS3)n2C)cc1		-3.34
CCc1n[nH]c(=S)n1/N=C/c1c[nH]c2ccc(Br)cc12		11.4
O=C(NCc1ccccc1)C(c1ccco1)N(C(=O)c1csnn1)c1ccccc1F (configuration not stated)		11.4
CCCCS(=O)(=O)N1C2=NC(C(=O)OC)=C(C(=O)OC)[C@@H]3N(Cc4ccccc4)c4ccccc4[C@]23C[C@H]1C(=O)OC		-16
COc1ccc(CNC(=O)C2CCN(C(=O)c3ccco3)CC2)cc1		5.46

SMILES	Potency	largest response in the series, negative = inhibition [%]
Cc1ccc(Cc2nc(-c3cccc(C)c3)no2)cc1		12.9
O=[N+]([O-])c1ccc(N/N=C2/CCCCC2c2ccccn2)c([N+](=O)[O-])c1 (configuration not stated)	35.5 µM (active)	
CCN(CC)CCCCn1c(-c2ccccc2)nc2c(N3CCOCC3)nc(C)nc21		39.5
COc1c(O)ccc2c1CN1CCc3cc4c(cc3C1C2)OCO4 (configuration not stated)	35.5 µM (active)	
COc1cc(C(=S)N2CCOCC2)cc(OC)c1OC(=O)c1ccc([N+](=O)[O-])cc1[N+](=O)[O-]		7.82
O=C(Nn1cnnc1)c1ccc([N+](=O)[O-])cc1		13.2
O=c1[nH]c(=O)c2nc3ccccc3nc2[nH]1		8.31
Cc1ccc(NC(=O)CCC(=O)c2ccc(Br)cc2)cc1		11.8
COc1ccc(N2C(=O)C3CCCN3C2c2cccs2)cc1 (configuration not stated)		-3.66
COc1ccc(S(=O)(=O)NCCc2cc3ccc(C)c(C)c3[nH]c2=O)cc1		8.17
Cc1cccc(Nc2nc(-c3ccccc3)cs2)n1		-27.9
Cc1ccc(C(C)(C)C)c(OCCCCN2CCCC2)c1		-28.7
Cc1nc2ccc(NC(=S)N3CCC(C)CC3)cc2nc1C		15.4
CC(C)NS(=O)(=O)c1ccc(OCC(=O)NC2CCCCCC2)cc1		6.32
COc1ccc2[nH]c(C(=O)N3CCN(C)CC3)c(C)c2c1		10.8
CCOc1cc(-c2cc(-c3ccc(NC(C)=O)cc3)nc(N)c2C#N)ccc1O		10.7
Cc1cc(Cl)nc(NC(=O)Nc2cccc(Cl)c2)n1		-3.29
O=C(O)c1cccc(S(=O)(=O)Nc2ccc(O)cc2Sc2nc3ccccc3s2)c1		-29.2
O=[N+]([O-])/C=C/c1ccc2c(ccn2Cc2ccccc2)c1	25.1 µM (active)	
O=C(CN1CCN(c2ccc(O)cc2)CC1)NC1CCCc2ccccc21 (configuration not stated)	17.8 µM (active)	
Cc1cc(C(F)F)nn1CC(=O)NC1CCCCCC1		15.4
CCN(CC)C(=O)COc1coc(CN2CCN(Cc3ccccc3)CC2)cc1=O		12.6
Cc1ccn2c(=O)c(C(=O)NCCC3=CCCCC3)c(O)nc2c1		-5.56

SMILES	Potency	largest response in the series, negative = inhibition [%]
O=C(Nc1ccccc1)c1nnsc1S(=O)(=O)c1ccc(Cl)cc1	11.2 µM (active)	
Cn1c(CC(=O)Nc2ccccc2)nnc1SCC(=O)c1ccccc1	35.5 µM (active)	
CCOc1ccc(S(=O)(=O)NCC2CCCO2)cc1 (configuration not stated)		12.6
CC1=C(C(=O)OC2CCCCC2)C(c2ccccc2F)NC(=O)N1 (configuration not stated)		7.52
O=C(NC1CCCCC1)C1CCC(CNS(=O)(=O)c2ccccc2)CC1 (configuration not stated)		-16.9
Oc1c(C=Nc2cccc3nsnc23)ccc2ccccc12	44.7 µM (active)	
O=S(=O)(NC1CCCCC1N1CCC(O)CC1)c1ccc(Cl)cc1 (configuration not stated)		10.1
COc1ccc2[nH]c(=S)cc(C)c2c1	39.8 µM (active)	
O=C(Nc1ccccc1)c1ccco1		19.8
COc1ccccc1N1CCN(C(=O)c2cc(=O)c3cc(C)ccc3o2)CC1		-2.28
COC(=O)c1cc(C)sc1NC(=O)CC1Nc2ccccc2NC1=O (configuration not stated)	79.4 µM (active)	
O=C(N/N=C\C1CC=CCC1)c1ccc(Br)o1 (configuration not stated)		5.57
Cc1ccc(C)c(NC(=S)NNC(=O)c2csc(C)c2)c1		9.77
COc1ccc(OCc2cc(C(=O)N3CCCC3)no2)c2ccccc12		-21.1
COc1cc(CN2CCCN(C)CC2)c([N+](=O)[O-])cc1OC		5.29
COc1ccc2c(c1)O[C@@H](c1ccc3c(c1)OCO3)[C@H](OC(=O)NCCc1ccc(OC)c(OC)c1)C2=O		6.18
O=C(NCc1ccccc1Cl)c1ccc2c(=O)n(CC3CCCO3)c(=S)[nH]c2c1 (configuration not stated)		12.5
Cc1cc(=O)[nH]c(SCC(N)=O)c1C#N		-20.3
Cc1sc2ncn(CC(=O)NCCN(C)C)c(=O)c2c1S(=O)(=O)N1CCC(C)CC1		16.8
O=C(COC(=O)Cc1ccc(F)cc1)Nc1cc(S(=O)(=O)N2CCOCC2)ccc1N1CCCC1		11.4
O=[N+]([O-])c1ccc(O)c(/C=N/Nc2ccccc2[N+](=O)[O-])c1		-9.69
O=C(/C=C/c1ccco1)Nc1cccc(-c2nc3ccccc3[nH]2)c1	25.1 µM (active)	
Cc1cc(O)ccc1-c1cnc2ccccc2n1	50.1 µM (active)	

SMILES	Potency	largest response in the series, negative = inhibition [%]
CCN(CC)c1ccc2oc(=O)c(C)nc2c1	14.1 µM (active)	
CCN(CC(=O)NC(=O)NCc1ccccc1)Cc1nc2ccccc2c(=O)[nH]1		-53
CCOc1ccccc1/C=N/NC(=O)CNC(=O)COc1ccccc1		13.5
Cc1c(Cl)c([N+](=O)[O-])nn1CC(=O)NCCCN1CCOCC1		1.31
CCc1c(C)sc(NC(=O)c2ccc(Br)o2)c1C(=O)OC		-4.91
COc1ncnc2c1N=C1CC(C)(C)CC(N)=C1S2	44.7 µM (active)	
Cc1ccc(C(=O)NCCc2nnc(SCC(=O)Nc3cccc(C(=O)O)c3)n2C)cc1		10.4
N#C/C(=C/c1ccc(-c2ccccc2[N+](=O)[O-])o1)C(=O)NCCN1CCCCC1		-17.3
O=C(CCCC(=O)N1CCN(c2cccc(Cl)c2)CC1)c1ccccc1		-3.1
COc1ccc(C(=O)OCC(=O)Nc2cccc(C(C)=O)c2)cc1OC		11.4
CSc1ncccc1C(=O)NC1CCCCCC1		8.17
O=C(O)C1CC=CC2CCN(C3CCCCC3)C(=O)C21 (configuration not stated)		40
O=C1COc2ccc(S(=O)(=O)Nc3ccc(OC(F)(F)F)cc3)cc2N1		25.6
COc1ccc(NS(=O)(=O)c2ccc(NC(=S)NC(=O)CC(C)C)cc2)cc1		3.37
CC(=O)c1ccc(N2CCN(C(=O)C3CCN(S(=O)(=O)c4ccc5c(c4)CC(C)N5C(=O)C4CC4)CC3)CC2)cc1 (configuration not stated)		-0.0372
COc1ccccc1-c1nnc(NC(=O)c2cccc(N3C(=O)CCC3=O)c2)o1		2.11
Cc1nc([N+](=O)[O-])cn1CC(=O)Nc1ccc(Cl)cc1		16.2
CCOC(=O)c1c(C)nc(-c2ccccc2)nc1NC(=O)C(C)C		-3.48
COC(=O)[C@@]1(Cc2ccc(OC)cc2)[C@H]2c3cc(C(=O)N4CCCC4)n(Cc4ccc(OC(F)(F)F)cc4)c3C[C@H]2CN1C(=O)c1ccccc1		6.34
C/C(=N\NC(N)=S)c1ccncc1	79.4 µM (active)	
O=C(Nc1ccccc1N1CCN(C(=O)c2ccccc2)CC1)c1ccco1		14.1
O=C(Oc1ccc(F)cc1)N1CCOCC1		11.2
Cc1ccc(/C=N/NC(=O)c2cc3ccccc3cc2O)o1		13.6
